Measurements: ChEMBL document CHEMBL3988442, “University of Dundee, Small-Polar-MMV Screening Library” (2021)
For some of these results: Results with a measured potency or affinity are listed apart.

Tests used:
Parameters in all cases: scale not given: direction of the effect not stated beside the values
[1] = molecular target: Protein translocase subunit SecA (Escherichia coli (strain K12)) (UniProt P10408); experiment: Assay to Identify E. coli SecA ATPase Inhibitors; assay type: functional; details: 30 µM
[2] = molecular target: T1, Ubiquitin-activating enzyme e1, putative (Leishmania donovani (strain BPK282A1)) (UniProt E9BSI1); experiment: Leishmania donovani Ubiquitin Activating Enzyme (LdE1); assay type: functional; details: 30 µM
T1 sequence (whole entry): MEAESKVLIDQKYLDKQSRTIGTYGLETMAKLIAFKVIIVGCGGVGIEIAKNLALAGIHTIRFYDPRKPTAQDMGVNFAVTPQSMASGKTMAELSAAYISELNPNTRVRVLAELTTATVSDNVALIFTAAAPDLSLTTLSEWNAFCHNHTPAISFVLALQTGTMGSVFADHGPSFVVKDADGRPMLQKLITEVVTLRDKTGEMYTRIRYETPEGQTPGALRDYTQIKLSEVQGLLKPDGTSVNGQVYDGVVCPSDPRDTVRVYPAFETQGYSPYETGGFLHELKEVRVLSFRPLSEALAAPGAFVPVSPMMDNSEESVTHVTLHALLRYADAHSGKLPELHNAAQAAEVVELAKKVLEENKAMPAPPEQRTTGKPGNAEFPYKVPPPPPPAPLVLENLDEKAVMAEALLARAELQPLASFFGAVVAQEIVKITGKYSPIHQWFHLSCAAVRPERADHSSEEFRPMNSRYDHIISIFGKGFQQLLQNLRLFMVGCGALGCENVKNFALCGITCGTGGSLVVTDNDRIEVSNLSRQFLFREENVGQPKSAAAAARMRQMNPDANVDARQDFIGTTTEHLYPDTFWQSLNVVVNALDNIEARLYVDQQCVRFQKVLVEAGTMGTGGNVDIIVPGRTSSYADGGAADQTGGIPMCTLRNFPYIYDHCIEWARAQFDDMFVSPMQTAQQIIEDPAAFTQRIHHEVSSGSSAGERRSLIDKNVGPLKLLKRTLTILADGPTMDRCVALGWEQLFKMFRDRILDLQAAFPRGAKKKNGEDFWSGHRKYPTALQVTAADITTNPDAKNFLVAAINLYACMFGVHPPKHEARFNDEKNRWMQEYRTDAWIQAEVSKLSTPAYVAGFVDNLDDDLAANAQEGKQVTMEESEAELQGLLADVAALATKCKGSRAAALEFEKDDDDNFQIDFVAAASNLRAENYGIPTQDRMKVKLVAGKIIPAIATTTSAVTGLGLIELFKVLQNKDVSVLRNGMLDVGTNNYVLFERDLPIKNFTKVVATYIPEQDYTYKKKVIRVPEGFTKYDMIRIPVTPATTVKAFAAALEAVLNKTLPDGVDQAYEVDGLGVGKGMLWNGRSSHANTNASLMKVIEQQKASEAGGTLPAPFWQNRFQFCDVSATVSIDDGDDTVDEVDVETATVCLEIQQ

[3] = molecular target: AMP-activated protein kinase, AMPK (Homo sapiens) (UniProt P54646+O43741+P54619+Q9UGJ0+Q9Y478+Q13131+Q9UGI9); experiment: AMP-dependent Kinase enzyme assay. An in vitro enzyme assay that detects ADP turnover that is directly proportional to AMPK activity. This uses naive AMPK that is activated during the assay with MK-8722; assay type: functional; details: 30 µM
[4] = molecular target: Sialic acid-binding Ig-like lectin 9 (Homo sapiens) (UniProt Q9Y336); experiment: Hs-Siglec9 ALPHAscreen SOP 20170721; details: 10 µM
Trypanosoma cruzi = experiment: Trypanosoma cruzi phosphomannomutase and mannose-1-phosphate guanylyltransferase assay; assay type: functional; details: 10 µM
[5] = molecular target: T2, Arginase-2, mitochondrial (Homo sapiens) (UniProt P78540); experiment: in vitro enzyme assay to detect the production of urea directly proportional to the activity of Arginase II; assay type: functional; details: 33.3 µM; note: in the data most compounds retested in dose-response had high values
T2 sequence (whole entry): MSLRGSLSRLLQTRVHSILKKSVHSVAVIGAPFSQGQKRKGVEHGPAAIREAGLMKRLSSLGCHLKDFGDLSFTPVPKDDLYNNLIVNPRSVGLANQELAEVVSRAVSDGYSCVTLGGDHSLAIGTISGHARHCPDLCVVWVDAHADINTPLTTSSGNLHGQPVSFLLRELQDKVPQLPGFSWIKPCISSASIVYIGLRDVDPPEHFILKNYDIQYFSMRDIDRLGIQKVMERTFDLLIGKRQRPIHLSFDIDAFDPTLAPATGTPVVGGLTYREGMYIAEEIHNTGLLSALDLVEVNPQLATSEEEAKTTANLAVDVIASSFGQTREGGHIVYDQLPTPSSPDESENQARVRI

[6] = molecular target: T3, Proteasome subunit beta (Trypanosoma cruzi) (UniProt O96673); experiment: Trypanosoma cruzi proteasome chymotrypsin-like activity (TcProtChymo) assay.; note: in the data most compounds retested in dose-response had high values; assay type: functional; details: 9.37 µM
T3 sequence (whole entry): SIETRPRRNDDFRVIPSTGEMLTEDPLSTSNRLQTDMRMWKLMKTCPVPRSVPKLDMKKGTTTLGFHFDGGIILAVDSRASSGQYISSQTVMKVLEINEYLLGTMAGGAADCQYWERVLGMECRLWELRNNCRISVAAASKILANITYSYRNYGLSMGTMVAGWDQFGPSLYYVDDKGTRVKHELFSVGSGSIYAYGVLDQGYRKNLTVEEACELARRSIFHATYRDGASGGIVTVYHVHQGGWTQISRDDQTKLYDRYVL

Homo sapiens = organism: Homo sapiens; experiment: To identify inhibition of the IFN signalling (Jak-Stat) pathway via expression of an eGFP reporter gene under the control of an IFN-stimulated response element (ISRE) containing MxA promoter.; assay type: functional; details: 30 µM
[7] = molecular target: T4, Tyrosyl-tRNA synthetase, putative (Trypanosoma cruzi (strain CL Brener)) (UniProt Q4DSP6); experiment: Trypanosoma cruzi tyrosyl tRNA synthetase (TcYRS) _High Tyrosine SOP; assay type: functional; details: 30 µM; note: in the data most compounds retested in dose-response had high values
T4 sequence (whole entry): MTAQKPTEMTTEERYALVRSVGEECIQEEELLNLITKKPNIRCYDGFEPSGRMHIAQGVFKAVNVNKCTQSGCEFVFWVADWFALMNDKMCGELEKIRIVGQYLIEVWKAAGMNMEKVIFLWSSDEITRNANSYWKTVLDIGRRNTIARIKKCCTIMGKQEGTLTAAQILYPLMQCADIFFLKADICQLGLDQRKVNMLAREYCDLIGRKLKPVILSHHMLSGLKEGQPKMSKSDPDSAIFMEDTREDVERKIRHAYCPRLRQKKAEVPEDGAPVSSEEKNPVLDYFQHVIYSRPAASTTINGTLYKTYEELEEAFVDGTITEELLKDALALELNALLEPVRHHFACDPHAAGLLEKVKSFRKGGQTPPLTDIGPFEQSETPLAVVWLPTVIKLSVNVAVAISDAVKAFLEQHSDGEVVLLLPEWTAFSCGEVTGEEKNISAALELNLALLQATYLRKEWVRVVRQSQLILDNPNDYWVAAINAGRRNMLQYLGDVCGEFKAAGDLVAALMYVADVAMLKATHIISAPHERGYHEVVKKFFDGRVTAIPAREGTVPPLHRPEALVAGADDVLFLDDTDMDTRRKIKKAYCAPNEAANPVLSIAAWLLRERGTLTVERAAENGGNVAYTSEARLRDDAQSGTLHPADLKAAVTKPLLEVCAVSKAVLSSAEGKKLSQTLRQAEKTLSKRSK

[8] = molecular target: T4, Tyrosyl-tRNA synthetase, putative (Trypanosoma cruzi (strain CL Brener)); experiment: Trypanosoma cruzi tyrosyl tRNA synthetase (TcYRS) SOP; assay type: functional; details: 30 µM
[9] = molecular target: Chromo domain-containing protein 1 (Saccharomyces cerevisiae (strain ATCC 204508 / S288c) (Baker's yeast)) (UniProt P32657); experiment: ScCHD-1 Enzyme Inhibition Assay; assay type: functional; details: 30 µM; note: in the data most compounds retested in dose-response had high values
Sequence of Chromo domain-containing protein 1 (Saccharomyces cerevisiae (strain ATCC 204508 / S288c) (Baker's yeast)) (P32657 whole entry, the tested form may be a part): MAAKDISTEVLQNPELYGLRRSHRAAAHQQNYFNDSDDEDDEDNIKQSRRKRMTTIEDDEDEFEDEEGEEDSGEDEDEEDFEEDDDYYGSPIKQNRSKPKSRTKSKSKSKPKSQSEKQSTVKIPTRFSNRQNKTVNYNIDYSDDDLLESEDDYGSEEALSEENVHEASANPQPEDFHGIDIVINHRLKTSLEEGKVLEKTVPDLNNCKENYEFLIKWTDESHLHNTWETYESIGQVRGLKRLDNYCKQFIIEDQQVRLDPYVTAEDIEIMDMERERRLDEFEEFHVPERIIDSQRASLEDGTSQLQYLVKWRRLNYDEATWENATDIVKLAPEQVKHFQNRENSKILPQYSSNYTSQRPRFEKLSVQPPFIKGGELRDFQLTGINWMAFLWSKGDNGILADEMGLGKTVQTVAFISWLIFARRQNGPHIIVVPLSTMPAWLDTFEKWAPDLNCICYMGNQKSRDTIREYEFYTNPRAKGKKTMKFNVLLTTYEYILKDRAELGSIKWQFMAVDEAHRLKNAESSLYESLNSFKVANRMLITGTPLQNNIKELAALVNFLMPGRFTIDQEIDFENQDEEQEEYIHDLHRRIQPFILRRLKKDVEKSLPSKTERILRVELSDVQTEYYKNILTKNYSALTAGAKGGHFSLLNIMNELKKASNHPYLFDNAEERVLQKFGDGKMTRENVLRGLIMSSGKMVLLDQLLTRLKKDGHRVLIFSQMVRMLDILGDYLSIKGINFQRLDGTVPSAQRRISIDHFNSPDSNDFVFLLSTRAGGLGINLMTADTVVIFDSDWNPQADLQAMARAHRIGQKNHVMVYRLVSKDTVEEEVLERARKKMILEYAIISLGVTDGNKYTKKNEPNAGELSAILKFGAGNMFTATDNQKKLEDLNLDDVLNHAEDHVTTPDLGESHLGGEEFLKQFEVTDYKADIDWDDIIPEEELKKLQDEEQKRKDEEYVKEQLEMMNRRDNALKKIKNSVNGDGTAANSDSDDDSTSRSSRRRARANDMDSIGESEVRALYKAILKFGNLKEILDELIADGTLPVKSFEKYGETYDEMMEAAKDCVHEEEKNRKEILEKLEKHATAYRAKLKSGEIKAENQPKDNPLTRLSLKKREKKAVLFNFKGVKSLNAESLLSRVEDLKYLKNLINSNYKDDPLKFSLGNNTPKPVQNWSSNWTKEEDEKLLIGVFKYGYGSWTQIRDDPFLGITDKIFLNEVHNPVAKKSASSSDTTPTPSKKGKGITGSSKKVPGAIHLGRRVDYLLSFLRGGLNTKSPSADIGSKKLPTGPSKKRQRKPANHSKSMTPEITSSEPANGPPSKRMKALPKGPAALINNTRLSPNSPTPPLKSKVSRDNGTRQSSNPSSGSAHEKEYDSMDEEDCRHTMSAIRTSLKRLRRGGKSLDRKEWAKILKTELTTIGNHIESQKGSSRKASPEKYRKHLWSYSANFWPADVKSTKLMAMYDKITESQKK

Sequence of Sialic acid-binding Ig-like lectin 9 (Homo sapiens) (Q9Y336 whole entry): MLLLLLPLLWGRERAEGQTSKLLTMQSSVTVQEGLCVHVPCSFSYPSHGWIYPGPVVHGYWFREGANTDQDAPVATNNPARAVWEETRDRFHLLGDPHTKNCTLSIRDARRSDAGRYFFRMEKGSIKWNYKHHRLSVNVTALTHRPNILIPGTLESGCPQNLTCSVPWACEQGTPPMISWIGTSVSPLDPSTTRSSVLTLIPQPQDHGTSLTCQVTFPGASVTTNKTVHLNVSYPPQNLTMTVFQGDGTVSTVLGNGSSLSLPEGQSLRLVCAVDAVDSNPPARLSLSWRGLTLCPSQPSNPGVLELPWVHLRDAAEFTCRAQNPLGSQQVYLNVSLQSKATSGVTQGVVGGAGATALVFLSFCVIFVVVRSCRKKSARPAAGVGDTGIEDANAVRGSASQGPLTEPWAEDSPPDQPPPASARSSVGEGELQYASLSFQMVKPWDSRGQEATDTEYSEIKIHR
Sequence of Protein translocase subunit SecA (Escherichia coli (strain K12)) (P10408 whole entry): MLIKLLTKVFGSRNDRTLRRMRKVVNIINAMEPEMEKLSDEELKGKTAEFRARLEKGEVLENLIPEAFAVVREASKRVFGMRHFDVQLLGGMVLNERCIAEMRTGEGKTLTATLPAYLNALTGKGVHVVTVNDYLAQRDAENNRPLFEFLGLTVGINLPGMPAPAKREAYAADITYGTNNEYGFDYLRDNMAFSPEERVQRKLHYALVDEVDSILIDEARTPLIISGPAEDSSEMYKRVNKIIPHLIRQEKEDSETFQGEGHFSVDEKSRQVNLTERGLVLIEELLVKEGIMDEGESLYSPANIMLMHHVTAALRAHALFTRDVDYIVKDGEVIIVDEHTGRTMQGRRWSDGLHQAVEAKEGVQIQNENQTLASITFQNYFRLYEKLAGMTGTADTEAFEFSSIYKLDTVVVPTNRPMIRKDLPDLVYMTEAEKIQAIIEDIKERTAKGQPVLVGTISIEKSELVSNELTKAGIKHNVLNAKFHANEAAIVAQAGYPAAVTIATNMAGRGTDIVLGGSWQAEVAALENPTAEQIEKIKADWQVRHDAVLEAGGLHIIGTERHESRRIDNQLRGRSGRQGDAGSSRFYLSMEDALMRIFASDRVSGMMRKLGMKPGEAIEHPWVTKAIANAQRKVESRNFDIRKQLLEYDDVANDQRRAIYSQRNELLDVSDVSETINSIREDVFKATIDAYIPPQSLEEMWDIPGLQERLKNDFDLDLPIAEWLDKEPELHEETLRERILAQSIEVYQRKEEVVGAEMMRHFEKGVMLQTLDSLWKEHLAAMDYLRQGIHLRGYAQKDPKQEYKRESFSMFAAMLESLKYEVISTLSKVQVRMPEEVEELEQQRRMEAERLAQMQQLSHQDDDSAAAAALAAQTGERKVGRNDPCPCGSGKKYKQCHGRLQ

| SMILES | Percent Effect [1] [%] | Percent Effect [2] [%] | Percent Effect [3] [%] | Percent Effect [4] [%] | Percent Effect (Trypanosoma cruzi) [%] | Percent Effect [5] [%] | Percent Effect [6] [%] | Percent Effect (Homo sapiens) [%] | Percent Effect [7] [%] | Percent Effect [8] [%] | Percent Effect [9] [%] |
| --- | --- | --- | --- | --- | --- | --- | --- | --- | --- | --- | --- |
| Clc1cc(CN2CCCC2Cn2cncn2)c2ncccc2c1 (configuration not stated) | -4.67 | 2.7 | -1.32 | -0.586 | -2.88 | -12.4 | 3.95 | -0.129 | 2.97 | 6.1 | -2.39 |
| Cn1cc(C(=O)CC2CCCN2C(=O)c2n[nH]c3ccccc23)cn1 (configuration not stated) | -2.35 | 1.27 | 3.62 | 0.382 | 2.56 | 1.94 | 7.03 | -8.13 | 7.29 | 2.53 | -9.86 |
| Cc1cc(CN(C)Cc2cc3c(cc2OC(F)F)OCO3)on1 | -6.72 | 2.7 | 1.74 | -1.22 | -0.684 | 3.23 | 5.24 | -2.07 | 0 | 1.24 | -2.37 |
| CCCC(C)CN1CCC(n2cc(CCCO)nn2)CC1 (configuration not stated) | -3.6 | 4.17 | -2.5 | 0.0396 | 1.46 | 1.32 | 2.28 | -7.18 | 4.21 | 5.13 | 0.69 |
| O=C(NCCCn1cccn1)C1(c2ccc(F)cc2)CC1 | 0.73 | 16.4 | 0.361 | 3.37 | 3.72 | 10.4 | 8.87 | -5.73 | 6.45 | 12.5 | -4.26 |
| O=C(CN1CCc2c(ncn2C2CC2)C1)NC1CC1 | -2.66 | -3.8 | -0.272 | 5.53 | -2.56 | 3.66 | 9.09 | 5.09 | 2.08 | 5.06 | -4.23 |
| CC(C)NC(=O)N1CCc2ncc(CN3CCOCC3)n2CC1 | 1.23 | 0 | 6.6 | 1.59 | -4.2 | 0.319 | 14 | 4.62 | 3.24 | 7.69 | 1.69 |
| O=C(NC1CCC1)[C@@H]1C[C@@H]2CCN(Cc3cccs3)C[C@@H]2O1 | -2.68 | -2.67 | 10.9 | -2.43 | -0.197 | 2.56 | 7.67 | 28.3 | 3.19 | 11.5 | -2.54 |
| Cc1cc(CNC(=O)NC(C)c2ccc(N3CCOCC3)cc2)no1 (configuration not stated) | -5.74 | 10.4 | -1.83 | 16.5 | 5.61 | -6.9 | 11.8 | -5.95 | 4.3 | 8.64 | -6.04 |
| CN1CC2(COCCN(C(=O)c3ccco3)C2)OCC1=O (configuration not stated) | -5.81 | 2.67 | -0.919 | -3.45 | -5.99 | -55.4 | 0.513 | -7.28 | -3.12 | -2.5 | -2.77 |
| Cn1cnnc1C1CCCN(C(=O)c2cnc3ccccc3n2)C1 (configuration not stated) | -5.29 | -18.2 | 6.07 | 1.12 | 0.49 | -1.47 | 5.58 | 17.6 | 7.62 | 11.8 | -15.4 |
| CC(C)OCCCN1CCCC(c2nc3ccccc3n2C(C)C)C1 (configuration not stated) | -2.17 | 13.5 | -7.28 | -1.96 | 3.32 | 32.9 | 15 | 22.4 | 9.9 | 13.4 | 6.88 |
| CN1C(=O)CC(c2cnn(C)c2)C12CCN(C(=O)C1CC=CC1)CC2 (configuration not stated) | -3.3 | -2.7 | 6.7 | 5.51 | -2.25 | -2.23 | 7.2 | -12.6 | -1.08 | -2.56 | 9.24 |
| CCc1nc(C2CCCN(C(=O)CCn3ccccc3=O)C2)no1 (configuration not stated) | -2.1 | 0 | -7.52 | -0.82 | 8.08 | -1.15 | 1.34 | -13.7 | -0.49 | 0 | 2.66 |
| CC(C)c1nccn1CCCNC(=O)c1ccc(-c2cncnc2)nc1 | -0.347 | 8 | -10.9 | 8.21 | 3.21 | 7.29 | 16.2 | 17.9 | 4.92 | 13.6 | -5.5 |
| CCOc1ccc(Cl)cc1C1CCCN1 (configuration not stated) | -3.13 | 10.5 | 4 | 1.21 | 3.21 | -11.8 | 13.5 | 2.15 | 0 | 7.79 | -2.96 |
| N#CC(Sc1nnnn1C1CCOCC1)C1CCCCC1 (configuration not stated) | -4.28 | 2.67 | 0.0297 | 9.31 | -5.55 | 0.521 | 7.32 | -0.799 | 3.83 | 6.17 | -4.6 |
